Compounds with a hit are over-represented: about 10% of the library has one in this group of screens.
BAZ2B block = BAZ2B (human) inhibition; Q9UIF8; AlphaScreen BAZ2B-H3K14Ac peptide displacement; Potency, µM (doses to about 114 µM), without a hit: at the top dose activity change, negative = inhibition, usual class: inhibitors; 360,000 compounds, 4.4% hits; AID 504333; note: % is set by controls: 0 for no effect and ±100 for the full control effect; nearly all actives have a fitted effect of over 60% in size
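In this displacement format the biotinylated H3(5-23) peptide acetylated at Lys14 serves as ligand at 50 nM, with BAZ2B at 50 nM in PBS pH 7.4 containing 0.01% Tween-20. Donor and acceptor beads are 10 ug/mL final.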
G9a inh = inhibitors of human histone lysine methyltransferase G9a; Q96KQ7; G9a H3K9 monomethylation, AlphaScreen, 2 h; 350,000 compounds, 8.8% hits; Potency, µM (titrated, usually from 102 µM), without a hit: at the top dose activity, negative = inhibition, actives largely listed as inhibitors; note: % is set by controls: 0 for no effect and ±100 for the full control effect; nearly all actives have a fitted effect of over 75% in size
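Enzyme 20 nM + cpd, 15 min RT; add b-H3K9 pep 500 nM / SAM 20 uM; 2 h RT; anti-H3K9me1 Ab 0.5 ug/mL + SA donor / anti-rabbit acceptor beads 20 ug/mL each, 10 min; AlphaScreen read.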
HP1b chromo inh = HP1-beta chromodomain-methylated histone interaction inhibition. P83916. Potency, µM (highest dose often 114 µM), inactives show at the highest dose activity change, negative = inhibition, hits mostly inhibitors. AlphaScreen HP1-beta / biotin-H3K9me3 peptide binding. AID 540317. 390,000 compounds, 0.56% hits; note: nearly all actives have a fitted effect of over 70% in size
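Compound inhibition of the preformed complex between 50 nM HP1-beta and 50 nM biotinylated H3K9me3 peptide was read by AlphaScreen. Buffer was PBS pH 7.4 with 0.01% Tween-20. Incubations ran 30 min at room temperature, with 10 ug/mL donor/acceptor beads.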
L3MBTL1 inh = L3MBTL1 (human) inhibition; Q9Y468; AlphaScreen L3MBTL1–H3K9me1 peptide binding; Potency, µM (highest dose often 57.1 µM), for inactives: at the top dose activity, negative = inhibition, usual class: inhibitors; 230,000 compounds, 0.66% hits; AID 485360; note: % is set by controls: 0 for no effect and ±100 for the full control effect; nearly all actives have a fitted effect of over 60% in size
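AlphaScreen assay: L3MBTL1 (50 nM final) was preincubated 30 min at room temperature with biotinylated H3(1-15)K9me1 peptide (75 nM final), then 30 min with library compounds; streptavidin donor and nickel chelate acceptor beads (10 ug/mL final) added, 30 min dark.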
JMJD2A Tudor inh = JMJD2A Tudor domain (human) inhibition; O75164; 390,000 compounds, 4.4% hits; AlphaScreen JMJD2A-Tudor / H3K4me3 peptide binding; Potency, µM (titrated, usually from 114 µM), inactives show top-dose activity change, negative = inhibition, usual class: inhibitors; note: % is set by controls: 0 for no effect and ±100 for the full control effect; nearly all actives have a fitted effect of over 50% in size
GLS inh = inhibitors of human glutaminase (GLS); O94925; 410,000 compounds, 0.21% hits; AID 624170; Potency, µM (titrated, usually from 45.5 µM), for inactives: at the top dose activity change, negative = inhibition, most hits filed as inhibitors; GLS enzymatic activity, qHTS titration; note: % is set by controls: 0 for no effect and ±100 for the full control effect
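Human kidney-isoform GLS in 45 mM KH2PO4 pH 8.2, 0.02% Tween-20, with compound, started with 1mM L-Glutamine (added stock). Glutamate oxidase/HRP/Amplex red coupled fluorescence read at start and after 30 min at RT.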
Active calls of the source: *; u = inconclusive; x = not tested or not shown; [ ] = dose if it differs, or a comment. Calls come from the whole dose curve; as a rule, active = well fitted curve in the direction sought with a large enough effect; inconclusive = small, poorly fitted or top-dose-only effect, or another doubt; inactive = no such curve, though single readings can be large; an effect the other way counts as inactive or inconclusive. Potency is the fitted concentration of half-maximal effect.

SMILES	BAZ2B block	G9a inh	HP1b chromo inh	L3MBTL1 inh	JMJD2A Tudor inh	GLS inh
O=C(CCCN=C1NS(=O)(=O)c2ccccc21)OCc1ccc(F)cc1	18%	2%	21%	0%	1%	7%
CSc1cccc(NC(=O)CC(c2cccs2)N2Cc3ccccc3C2=O)c1 (configuration not stated)	-20%	2%[59 µM]	44%	x	-13%	-13%
COc1ccc(OC)c(-c2nnc3n2N=C(c2c(OC)cccc2OC)CS3)c1	x	x	x	x	-26%	x
c1ccc(OCCCN2CCCC2)cc1	79µM*	3.2µM*	-45%	x	2.8µM*	5%
COc1ccc(-n2nc3ccc(NC(=O)c4ccc(C#N)cc4F)cc3n2)cc1Cl	-5%	0%[59 µM]	58%	x	2%	-1%
CS(=O)(=O)c1ccc2nc(NC(=O)C3CC(=O)N(c4ccc(F)cc4)C3)sc2c1 (configuration not stated)	-17%	u	29%	x	-6%	-10%
COc1ccc(OC)c(NC(=S)N2CCN(C/C=C/c3ccccc3)CC2)c1	u	10%[12.7 µM]	u	x	-21%[57.1 µM]	3%
Cc1ccc(C(C)C)c(OCCCNCc2cccnc2)c1	-34%	50µM*	30%	0%	-7%	-5%
O=C(O)CC1NCCc2ccccc21 (configuration not stated)	-12%	-33%[59 µM]	13%	3%	-8%[11.4 µM]	-2%
N#CC1=C(S)N(c2ccccc2)C(c2ccc(-c3cc(Cl)ccc3Cl)o2)NC1=O (configuration not stated)	50µM*	u	4%	-13%	-32%	-9%
CCN(CC)S(=O)(=O)c1ccc(C(=O)NCCSc2c(-c3ccc(C)cc3)[nH]c3ccccc23)cc1	-6%	-8%[59 µM]	21%	x	-30%	2%
COc1ccc(N=C2NN=C(c3ccc4c(c3)OCCO4)CS2)cc1	u	45µM*	u	x	u	-4%
CCC1CCCCN1Cc1ccc(OC)c(C)c1 (configuration not stated)	56µM*	50µM*	u	x	7.1µM*	3%
Cc1ccc(NC2=C(NC(=O)c3ccccc3)C(=O)c3ccccc3C2=O)cc1Cl	14µM*	2.2µM*	45µM*	u	14µM*	15%
Cc1oc2ccc(Br)cc2c(=O)c1-c1nn[nH]n1	56µM*	u	6%	7%	u	12%
Cn1cc(SCC(N)=O)c2ccccc21	1%	-32%[59 µM]	33%	9%	-11%	10%
Cc1ccc(C(=O)c2cc3c(cc2N)OCCO3)cc1	35µM*	28µM*	-15%	u	50µM*	13%
Cc1ccc(Nc2nc(N)nc(CSC(=S)N3CCN(c4ccccc4)CC3)n2)cc1	u	35µM*	-13%	u	u	-7%
Cc1nnc(NC(=O)CC(NC(=O)C(F)(F)F)c2ccccc2)s1 (configuration not stated)	-3%	40µM*	-1%	3%	-17%	0%
N#C/C(=C(/O)C(Cl)(Cl)Cl)c1nc2ccccc2[nH]1	-16%	5%	22%[57 µM]	8%	50µM*	14%
CCc1ccccc1NC(=S)N(Cc1ccc(OC)cc1)CC1CCC(C(=O)O)CC1 (configuration not stated)	9%	-2%	43%	x	-1%	19%
Cc1ccc(C)n1Cc1ccc(C(=O)O)cc1	16µM*	8.9µM*	u	u	0.79µM*	7.1µM*
Cc1ccc(-n2c(C)cc(C(=O)OCC(=O)N(CC(C)C)C3CCS(=O)(=O)C3)c2C)cc1 (configuration not stated)	u	u	-1%	-22%	u	-25%
N#CC1=C(S)N(c2ccccc2)C(c2cccs2)NC1=O (configuration not stated)	-22%	u	7%	15%	-20%	-11%
COc1ccc(-c2cc(C(=O)Nc3cccc(O)c3)on2)cc1OC	u	14µM*	-9%	x	u	3%
c1cc2c(cc1C1CCCCC1)c1c3n2CCN=C3CCC1	0%	u	-10%	8%	u	-6%
COc1cc(NC(c2ccccc2)c2ccccc2)cc(OC)c1OC	45µM*	40µM*	-7%	-11%	-22%	-13%
COc1ccc(OC)c(CN(CCN2CCOCC2)C(=O)Nc2ccccc2)c1	0%	11%[59 µM]	7%	-9%	-7%	7%

High-throughput results as filed in PubChem.
